Here are results for nine compounds from PubChem BioAssay (NCI).

This is part of a sample that, as a whole, favours compounds with a hit. Of some 79,000 tested, about 15% had one in any assay. Values without a mark were called inactive. Activity calls are given as the source filed them. No stated cut-off is given here; in the data, active means growth inhibition above about 70%; inactive means the rest.

Test [1] in a line: NCI Yeast Anticancer Drug Screen. Data for the rad50 strain (AID 155).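 Further: 0% = growth of vehicle-only cultures of the same strain.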 The note with it: S. cerevisiae rad50 strain growth inhibition, stronger effect = higher value. In outline: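 Vehicle-treated cultures provide the reference for the growth inhibition reported for compound-exposed, repair-deficient yeast.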
The nature of test [2]: NCI Yeast Anticancer Drug Screen. Data for the mec2-1 strain (AID 157). The note with it: S. cerevisiae mec2-1 strain, stronger effect = higher value. In outline:
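Mutant yeast (mec2-1) grown with compound; growth inhibition relative to vehicle control reported.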

The nature of test [3]: NCI Yeast Anticancer Drug Screen. Data for the sgs1 mgt1 strain (AID 161).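 Further: 0% = growth of cultures given vehicle only.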 The note with it: S. cerevisiae sgs1 mgt1 strain, stronger effect = higher value. In outline: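 Percent growth inhibition was derived by comparing compound-exposed mutant yeast with vehicle-exposed cultures. The strain carries alterations in DNA damage repair.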
Test [4] can be described thus: NCI Yeast Anticancer Drug Screen. Data for the cln2 rad14 strain (AID 165).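 Further: 0% = growth equal to vehicle treated cultures.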 The note with it: S. cerevisiae cln2 rad14 strain, stronger effect = higher value. Put shortly: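 Readout is yeast growth inhibition versus vehicle-treated controls, using a strain with cln2 and rad14 alterations exposed to compound.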
Test [5] is described as follows: NCI Yeast Anticancer Drug Screen. Data for the bub3 strain (AID 167). The note with it: S. cerevisiae bub3 mutant strain, stronger effect = higher value. In outline: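 Mutant yeast screening strain plus compound; vehicle-treated cultures serve as the 0% inhibition reference.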
Test [6] in a line: NCI Yeast Anticancer Drug Screen. Data for the mlh1 rad18 strain (AID 175). The note with it: S. cerevisiae mlh1 rad18 strain growth inhibition, stronger effect = higher value. In outline: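 Genetically defined yeast (DNA repair-deficient) exposed to compounds; growth inhibition determined relative to vehicle.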
The mark [7] stands for this setting: at 5.0 µM (retest, dose inferred, filed as 0.5).
Setting [8] is: at 50.0 µM (retest, dose inferred, filed as 5.0).

As to `CCOP(=O)(C=C=C1CCC2[C@@H]3CCc4cc(OC)ccc4C3CC[C@]12C)OCC` (some centres not stated), the growth inhibition in test [1] (setting [7]) was 5%; in test [1] (setting [8]), 97% (active); in test [1] (at 50.0 µM), 97.7% (active); in test [2] (setting [7]) it was -1%; in test [2] (setting [8]) it was 99% (active); in test [2] (at 50.0 µM), 98.3% (active). The growth inhibition is 3% in test [3] (setting [7]); 98% (active) in test [3] (setting [8]); 98% (active) in test [3] (at 50.0 µM); 1% in test [4] (setting [7]); 98% (active) in test [4] (setting [8]); 97.8% (active) in test [4] (at 50.0 µM). Moreover, the growth inhibition is 13% in test [5] (setting [7]); 98% (active) in test [5] (setting [8]); 98% (active) in test [5] (at 50.0 µM); -7% in test [6] (setting [7]); 98% (active) in test [6] (setting [8]); 98% (active) in test [6] (at 50.0 µM).

Regarding `O=C1C(c2ccccc2)=S=C2C=CC=CN12`, the growth inhibition in test [1] (setting [7]) is 2%; in test [1] (setting [8]) it was 67%; in test [1] (at 50.0 µM) it was 85.2% (active); in test [2] (setting [7]), -1%; in test [2] (setting [8]) it was 41%; in test [2] (at 50.0 µM), 41.1%. Also, the growth inhibition in test [3] (setting [7]) is 2%; in test [3] (setting [8]), 79% (active); in test [3] (at 50.0 µM), 16.8%; in test [4] (setting [7]), -1%; in test [4] (setting [8]), 17%; in test [4] (at 50.0 µM), -0.75%. The growth inhibition in test [5] (setting [7]) was -4%; in test [5] (setting [8]), 72% (active); in test [5] (at 50.0 µM), 41.5%; in test [6] (setting [7]) it was 19%; in test [6] (setting [8]), 95% (active); in test [6] (at 50.0 µM), 79.3% (active).

For the compound `COc1ccc(C2CC(CO)ON2c2ccccc2)cc1` (configuration not stated), the growth inhibition in test [1] (setting [7]) is -17%; in test [1] (setting [8]), 7%; in test [1] (at 50.0 µM), 98% (active); in test [2] (setting [7]), -14%; in test [2] (setting [8]) it was -9%; in test [2] (at 50.0 µM) it was 98.5% (active). For the same compound, the growth inhibition in test [3] (setting [7]) is -1%; in test [3] (setting [8]), -15%; in test [3] (at 50.0 µM), 98.4% (active); in test [4] (setting [7]), -23%; in test [4] (setting [8]), -18%; in test [4] (at 50.0 µM), 97.9% (active). Besides, the growth inhibition was -21% in test [5] (setting [7]); -33% in test [5] (setting [8]); 98.5% (active) in test [5] (at 50.0 µM); -6% in test [6] (setting [7]); 1% in test [6] (setting [8]); 98.8% (active) in test [6] (at 50.0 µM).

For `CC1(C)N=C(N)N=C(N)N1c1cccc(CCCCC(=O)CCl)c1`, the growth inhibition was 15% in test [1] (setting [7]); 89% (active) in test [1] (setting [8]); 95.8% (active) in test [1] (at 50.0 µM); 0% in test [2] (setting [7]); 72% (active) in test [2] (setting [8]); 95% (active) in test [2] (at 50.0 µM). Moreover, the growth inhibition was -5% in test [3] (setting [7]); 79% (active) in test [3] (setting [8]); 95.9% (active) in test [3] (at 50.0 µM); -5% in test [4] (setting [7]); 62% in test [4] (setting [8]); 81.6% (active) in test [4] (at 50.0 µM). For the same compound, the growth inhibition in test [5] (setting [7]) is -5%; in test [5] (setting [8]), 51%; in test [5] (at 50.0 µM) it was 86.7% (active); in test [6] (setting [7]), -18%; in test [6] (setting [8]), 91% (active); in test [6] (at 50.0 µM), 97.8% (active).

Turning to `Cc1ccc(C)c(NC(=O)CC2SC(=Nc3ccccc3Cl)NC2=O)c1` (configuration not stated), the growth inhibition in test [1] (setting [7]) was 23%; in test [1] (setting [8]), 65%; in test [1] (at 50.0 µM) it was 79% (active); in test [2] (setting [7]) it was 24%; in test [2] (setting [8]), 60%; in test [2] (at 50.0 µM), 58.9%. Further, the growth inhibition in test [3] (setting [7]) was 25%; in test [3] (setting [8]) it was 91% (active); in test [3] (at 50.0 µM), 65.3%; in test [4] (setting [7]), 23%; in test [4] (setting [8]), 55%; in test [4] (at 50.0 µM) it was 78% (active). For the same compound, the growth inhibition in test [5] (setting [7]) is 33%; in test [5] (setting [8]), 85% (active); in test [5] (at 50.0 µM), 75.9% (active); in test [6] (setting [7]), 31%; in test [6] (setting [8]) it was 82% (active); in test [6] (at 50.0 µM), 64.5%.

With `Cc1ccc(NC(=O)c2cc3ccccc3c(N=Nc3cc(S(=O)(=O)O)ccc3O)c2O)c(C)c1`, the growth inhibition in test [1] (setting [7]) is 33%; in test [1] (setting [8]), 85% (active); in test [1] (at 50.0 µM) it was 71.8% (active); in test [2] (setting [7]), 33%; in test [2] (setting [8]) it was 84% (active); in test [2] (at 50.0 µM), 52.3%. For the same compound, the growth inhibition in test [3] (setting [7]) is 56%; in test [3] (setting [8]), 92% (active); in test [3] (at 50.0 µM) it was 78.7% (active); in test [4] (setting [7]) it was 29%; in test [4] (setting [8]), 43%; in test [4] (at 50.0 µM) it was 59.9%. Further, the growth inhibition in test [5] (setting [7]) was 50%; in test [5] (setting [8]), 92% (active); in test [5] (at 50.0 µM), 82.8% (active); in test [6] (setting [7]), 57%; in test [6] (setting [8]), 87% (active); in test [6] (at 50.0 µM), 80.8% (active).

With `CCOc1ccc2c(c1)[n+]([O-])c(-c1ccc(Cl)cc1)c(N)[n+]2[O-]`, the growth inhibition in test [1] (setting [7]) is 24%; in test [1] (setting [8]), 99% (active); in test [1] (at 50.0 µM), 99.2% (active); in test [2] (setting [7]) it was 23%; in test [2] (setting [8]) it was 99% (active); in test [2] (at 50.0 µM) it was 98.2% (active). Also, the growth inhibition in test [3] (setting [7]) was 50%; in test [3] (setting [8]), 100% (active); in test [3] (at 50.0 µM), 99.3% (active); in test [4] (setting [7]), 34%; in test [4] (setting [8]), 98% (active); in test [4] (at 50.0 µM), 98.8% (active). Moreover, the growth inhibition was 63% in test [5] (setting [7]); 99% (active) in test [5] (setting [8]); 99.2% (active) in test [5] (at 50.0 µM); 68% in test [6] (setting [7]); 99% (active) in test [6] (setting [8]); 98.8% (active) in test [6] (at 50.0 µM).

With `O=c1cccccc1O`, the growth inhibition was 14% in test [1] (setting [7]); 97% (active) in test [1] (setting [8]); 90.4% (active) in test [1] (at 50.0 µM); 4% in test [2] (setting [7]); 100% (active) in test [2] (setting [8]); 91.7% (active) in test [2] (at 50.0 µM). Also, the growth inhibition in test [3] (setting [7]) is 8%; in test [3] (setting [8]) it was 99% (active); in test [3] (at 50.0 µM), 93.3% (active); in test [4] (setting [7]), 16%; in test [4] (setting [8]), 62%; in test [4] (at 50.0 µM) it was 85.7% (active). Besides, the growth inhibition in test [5] (setting [7]) is 26%; in test [5] (setting [8]), 97% (active); in test [5] (at 50.0 µM) it was 91.5% (active); in test [6] (setting [7]), 13%; in test [6] (setting [8]) it was 98% (active); in test [6] (at 50.0 µM), 81.1% (active).

On to `O=[N+]([O-])c1ccc(-n2ncc3cccnc32)c([N+](=O)[O-])c1`, for which the growth inhibition is 1% in test [1] (setting [7]); 99% (active) in test [1] (setting [8]); 99% (active) in test [1] (at 50.0 µM); -12% in test [2] (setting [7]); 99% (active) in test [2] (setting [8]); 93.6% (active) in test [2] (at 50.0 µM). Further, the growth inhibition in test [3] (setting [7]) was 2%; in test [3] (setting [8]) it was 100% (active); in test [3] (at 50.0 µM), 99.3% (active); in test [4] (setting [7]), -1%; in test [4] (setting [8]), 98% (active); in test [4] (at 50.0 µM) it was 46.9%. Further, the growth inhibition in test [5] (setting [7]) was 33%; in test [5] (setting [8]) it was 99% (active); in test [5] (at 50.0 µM), 92% (active); in test [6] (setting [7]), 26%; in test [6] (setting [8]) it was 100% (active); in test [6] (at 50.0 µM), 99.5% (active).
